# Laboratory results reported in publication PMC7862700, “An all-to-all approach to the identification of sequence-specific readers for epigenetic DNA modifications on cytosine”.
# What was measured:
# Assay in all cases: DAPPL (digital affinity profiling via proximity ligation, sequencing); 10 mM Tris-HCl pH 7.5, 50 mM NaCl, 1 mM DTT, 4% glycerol, room temperature, 30 min; GST-TFs on glutathione beads, 16-mer random dsDNA library, 0.1% formaldehyde crosslink after washing; high values mean tight binding
# [1] = target: T1, FEV (Homo sapiens, UniProt Q99581 1-238); settings: protein: recombinant; tags: N-terminal GST; dsDNA, one strand shown
# T1 sequence: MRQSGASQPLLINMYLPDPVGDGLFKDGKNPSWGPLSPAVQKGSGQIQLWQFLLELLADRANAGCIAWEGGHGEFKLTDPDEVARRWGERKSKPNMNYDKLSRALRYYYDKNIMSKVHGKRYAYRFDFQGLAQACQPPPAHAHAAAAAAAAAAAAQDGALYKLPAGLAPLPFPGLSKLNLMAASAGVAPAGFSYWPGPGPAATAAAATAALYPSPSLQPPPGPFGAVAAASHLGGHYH
# Method in brief: (§1)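 Human transcription factors fused to GST were expressed in yeast, captured on glutathione beads, given DNA barcodes and pooled with a GST-only negative control. Pools were incubated with 200 nmole of a 16-mer random double-stranded DNA library in Tris/NaCl/DTT/glycerol buffer at room temperature for 30 min. They were then washed, crosslinked with 0.1% formaldehyde, proximity-ligated (BsaI/T4 ligase, 1 h, 37 °C), PCR-amplified and sequenced on an Illumina NextSeq500. Binding signal is each 6-mer's read frequency for a factor divided by its frequency for the GST control.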
# [2] = target: ETV5 (Homo sapiens, UniProt P41161 1-510); settings: protein: recombinant; tags: N-terminal GST; dsDNA, one strand shown
# Method in brief: as §1
# [3] = target: HSF1 (Homo sapiens, UniProt Q00613 1-529); settings: protein: recombinant; tags: N-terminal GST; chain copies: 3; dsDNA, one strand shown
# Method in brief: as §1
# [4] = target: T2, SPIC (Homo sapiens, UniProt Q8N5J4 1-248); settings: protein: recombinant; tags: N-terminal GST; dsDNA, one strand shown
# T2 sequence: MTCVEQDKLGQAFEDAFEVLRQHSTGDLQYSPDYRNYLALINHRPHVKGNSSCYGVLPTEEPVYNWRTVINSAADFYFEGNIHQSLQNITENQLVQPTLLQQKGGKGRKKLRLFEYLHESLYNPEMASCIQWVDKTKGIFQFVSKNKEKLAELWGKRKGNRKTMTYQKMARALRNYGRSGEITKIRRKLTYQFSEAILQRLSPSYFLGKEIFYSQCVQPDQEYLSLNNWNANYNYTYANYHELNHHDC
# Method in brief: as §1
# [5] = target: ELF4 (Homo sapiens, UniProt Q99607 1-663); settings: protein: recombinant; tags: N-terminal GST; dsDNA, one strand shown
# Method in brief: as §1
# [6] = target: T3, ELK4 (Homo sapiens, UniProt P28324-2 1-405); settings: protein: recombinant; tags: N-terminal GST; dsDNA, one strand shown
# T3 sequence: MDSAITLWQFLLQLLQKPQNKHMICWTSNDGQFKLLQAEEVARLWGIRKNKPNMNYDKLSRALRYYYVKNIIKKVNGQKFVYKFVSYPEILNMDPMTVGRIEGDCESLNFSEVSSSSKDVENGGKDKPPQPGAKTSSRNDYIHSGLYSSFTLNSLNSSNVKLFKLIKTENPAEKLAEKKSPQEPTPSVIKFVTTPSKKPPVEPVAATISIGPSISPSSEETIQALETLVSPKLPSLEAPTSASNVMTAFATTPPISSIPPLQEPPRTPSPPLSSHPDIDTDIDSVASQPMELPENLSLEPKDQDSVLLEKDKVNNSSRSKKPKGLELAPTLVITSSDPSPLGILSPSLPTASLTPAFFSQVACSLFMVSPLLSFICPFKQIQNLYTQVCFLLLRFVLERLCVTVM
# Method in brief: as §1
# [7] = target: T4, ETV2 (Homo sapiens, UniProt O00321 1-342); settings: protein: recombinant; tags: N-terminal GST; dsDNA, one strand shown
# T4 sequence: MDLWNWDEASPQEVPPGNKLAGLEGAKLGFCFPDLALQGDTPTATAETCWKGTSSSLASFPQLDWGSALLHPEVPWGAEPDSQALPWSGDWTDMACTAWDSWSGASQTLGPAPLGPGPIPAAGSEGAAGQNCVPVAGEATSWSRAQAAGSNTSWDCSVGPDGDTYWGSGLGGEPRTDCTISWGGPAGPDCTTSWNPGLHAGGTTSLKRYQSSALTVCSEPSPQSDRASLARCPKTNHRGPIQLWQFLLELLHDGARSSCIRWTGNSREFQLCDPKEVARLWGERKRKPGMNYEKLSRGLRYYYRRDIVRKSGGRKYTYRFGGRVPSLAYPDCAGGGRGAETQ
# Method in brief: as §1
# [8] = target: T5, ELF3 (Homo sapiens, UniProt P78545 1-371); settings: protein: recombinant; tags: N-terminal GST; dsDNA, one strand shown
# T5 sequence: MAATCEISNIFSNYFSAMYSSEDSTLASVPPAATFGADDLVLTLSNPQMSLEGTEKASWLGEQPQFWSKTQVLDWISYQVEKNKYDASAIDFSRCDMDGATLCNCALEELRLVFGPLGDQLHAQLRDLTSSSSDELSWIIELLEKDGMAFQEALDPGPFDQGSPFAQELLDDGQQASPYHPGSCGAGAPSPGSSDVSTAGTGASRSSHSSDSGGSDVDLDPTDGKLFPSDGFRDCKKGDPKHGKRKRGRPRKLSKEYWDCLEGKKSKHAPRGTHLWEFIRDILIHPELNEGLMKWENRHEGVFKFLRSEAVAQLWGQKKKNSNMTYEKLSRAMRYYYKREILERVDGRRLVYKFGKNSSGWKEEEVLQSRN
# Method in brief: as §1
# [9] = target: CRX (Homo sapiens, UniProt O43186 1-299); settings: protein: recombinant; tags: N-terminal GST; dsDNA, one strand shown
# Method in brief: as §1
# [10] = target: ETV1 (Homo sapiens, UniProt P50549 1-477); settings: protein: recombinant; tags: N-terminal GST; dsDNA, one strand shown
# Method in brief: as §1
# [11] = target: T6, ERF (Homo sapiens, UniProt P50548 1-548); settings: protein: recombinant; tags: N-terminal GST; dsDNA, one strand shown
# T6 sequence: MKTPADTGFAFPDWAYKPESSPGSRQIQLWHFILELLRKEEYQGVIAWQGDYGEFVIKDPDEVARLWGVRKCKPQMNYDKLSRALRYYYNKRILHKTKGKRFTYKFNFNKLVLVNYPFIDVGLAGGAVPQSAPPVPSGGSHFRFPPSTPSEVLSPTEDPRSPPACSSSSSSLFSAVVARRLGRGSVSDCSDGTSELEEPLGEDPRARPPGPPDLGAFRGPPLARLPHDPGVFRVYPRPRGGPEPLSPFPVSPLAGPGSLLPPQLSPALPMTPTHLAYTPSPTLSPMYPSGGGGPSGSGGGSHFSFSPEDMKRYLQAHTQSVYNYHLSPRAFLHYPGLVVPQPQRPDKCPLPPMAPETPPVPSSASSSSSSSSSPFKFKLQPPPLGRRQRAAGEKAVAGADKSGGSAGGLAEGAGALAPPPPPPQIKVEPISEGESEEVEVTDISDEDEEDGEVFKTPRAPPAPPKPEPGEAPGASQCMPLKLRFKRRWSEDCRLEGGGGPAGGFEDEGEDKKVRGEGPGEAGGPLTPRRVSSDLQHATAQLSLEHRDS
# Method in brief: as §1
# [12] = target: T7, ETV3L (Homo sapiens, UniProt Q6ZN32 1-361); settings: protein: recombinant; tags: N-terminal GST; dsDNA, one strand shown
# T7 sequence: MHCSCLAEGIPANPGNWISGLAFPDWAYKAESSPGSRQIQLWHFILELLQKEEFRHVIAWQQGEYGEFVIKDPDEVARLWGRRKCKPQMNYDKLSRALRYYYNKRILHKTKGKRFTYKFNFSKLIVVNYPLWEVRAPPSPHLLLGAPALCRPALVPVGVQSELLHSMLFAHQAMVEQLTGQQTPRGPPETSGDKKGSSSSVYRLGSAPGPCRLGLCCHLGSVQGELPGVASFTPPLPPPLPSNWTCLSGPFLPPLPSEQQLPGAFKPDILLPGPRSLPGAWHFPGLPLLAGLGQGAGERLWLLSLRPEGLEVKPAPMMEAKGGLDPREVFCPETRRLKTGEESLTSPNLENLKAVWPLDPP
# Method in brief: as §1
# [13] = target: T8, ETS2 (Homo sapiens, UniProt P15036 1-469); settings: protein: recombinant; tags: N-terminal GST; dsDNA, one strand shown
# T8 sequence: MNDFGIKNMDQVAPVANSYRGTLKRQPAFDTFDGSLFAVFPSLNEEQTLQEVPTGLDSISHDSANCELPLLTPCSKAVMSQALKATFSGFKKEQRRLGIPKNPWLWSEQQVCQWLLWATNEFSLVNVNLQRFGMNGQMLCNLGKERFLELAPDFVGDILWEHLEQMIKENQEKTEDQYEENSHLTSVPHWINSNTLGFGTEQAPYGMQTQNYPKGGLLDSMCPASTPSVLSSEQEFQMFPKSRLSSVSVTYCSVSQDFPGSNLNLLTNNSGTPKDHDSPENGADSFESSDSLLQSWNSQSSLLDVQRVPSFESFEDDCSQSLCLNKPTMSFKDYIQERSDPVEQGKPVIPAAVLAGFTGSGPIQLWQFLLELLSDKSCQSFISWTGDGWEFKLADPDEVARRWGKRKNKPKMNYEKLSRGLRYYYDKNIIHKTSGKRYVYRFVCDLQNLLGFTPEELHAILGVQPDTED
# Method in brief: as §1
# [14] = target: T9, SPDEF (Homo sapiens, UniProt O95238 1-335); settings: protein: recombinant; tags: N-terminal GST; dsDNA, one strand shown
# T9 sequence: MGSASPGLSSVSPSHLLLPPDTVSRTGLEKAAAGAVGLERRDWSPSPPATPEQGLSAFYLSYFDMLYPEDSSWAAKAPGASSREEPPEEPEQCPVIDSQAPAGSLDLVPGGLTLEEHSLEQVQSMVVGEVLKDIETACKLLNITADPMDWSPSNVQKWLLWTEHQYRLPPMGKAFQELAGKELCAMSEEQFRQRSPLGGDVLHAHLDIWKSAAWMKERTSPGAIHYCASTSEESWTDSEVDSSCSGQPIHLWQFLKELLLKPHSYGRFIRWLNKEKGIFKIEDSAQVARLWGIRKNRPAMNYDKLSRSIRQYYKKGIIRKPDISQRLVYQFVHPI
# Method in brief: as §1
# [15] = target: T10, ETV7 (Homo sapiens, UniProt Q9Y603 1-341); settings: protein: recombinant; tags: N-terminal GST; dsDNA, one strand shown
# T10 sequence: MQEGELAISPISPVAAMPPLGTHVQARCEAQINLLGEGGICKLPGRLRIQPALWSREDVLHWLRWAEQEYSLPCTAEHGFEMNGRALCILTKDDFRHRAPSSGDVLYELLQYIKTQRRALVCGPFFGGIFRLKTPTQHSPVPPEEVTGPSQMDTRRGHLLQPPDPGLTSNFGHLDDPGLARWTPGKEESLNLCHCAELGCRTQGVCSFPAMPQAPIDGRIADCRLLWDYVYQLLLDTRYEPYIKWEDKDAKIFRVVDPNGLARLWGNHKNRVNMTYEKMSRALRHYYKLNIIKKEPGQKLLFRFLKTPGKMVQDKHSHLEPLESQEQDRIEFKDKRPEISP
# Method in brief: as §1
# [16] = target: T11, ELF5 (Homo sapiens, UniProt Q9UKW6-2 1-255); settings: protein: recombinant; tags: N-terminal GST; dsDNA, one strand shown
# T11 sequence: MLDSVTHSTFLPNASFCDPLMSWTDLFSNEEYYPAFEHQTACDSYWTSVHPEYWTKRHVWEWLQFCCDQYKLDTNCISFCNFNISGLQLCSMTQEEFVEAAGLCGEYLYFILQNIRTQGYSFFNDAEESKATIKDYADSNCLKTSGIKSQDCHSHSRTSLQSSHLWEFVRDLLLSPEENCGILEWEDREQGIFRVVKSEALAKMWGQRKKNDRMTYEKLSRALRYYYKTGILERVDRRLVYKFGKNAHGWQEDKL
# Method in brief: as §1
# [17] = target: T12, ETV3 (Homo sapiens, UniProt P41162-2 1-143); settings: protein: recombinant; tags: N-terminal GST; dsDNA, one strand shown
# T12 sequence: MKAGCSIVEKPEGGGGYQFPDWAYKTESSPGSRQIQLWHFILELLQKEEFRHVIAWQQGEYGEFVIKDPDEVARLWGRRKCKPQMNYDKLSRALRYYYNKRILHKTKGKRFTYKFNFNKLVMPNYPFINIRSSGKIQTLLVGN
# Method in brief: as §1
# [18] = target: ETV6 (Homo sapiens, UniProt P41212 1-452); settings: protein: recombinant; tags: N-terminal GST; dsDNA, one strand shown
# Method in brief: as §1
# Sequence of HSF1 (Q00613 whole entry): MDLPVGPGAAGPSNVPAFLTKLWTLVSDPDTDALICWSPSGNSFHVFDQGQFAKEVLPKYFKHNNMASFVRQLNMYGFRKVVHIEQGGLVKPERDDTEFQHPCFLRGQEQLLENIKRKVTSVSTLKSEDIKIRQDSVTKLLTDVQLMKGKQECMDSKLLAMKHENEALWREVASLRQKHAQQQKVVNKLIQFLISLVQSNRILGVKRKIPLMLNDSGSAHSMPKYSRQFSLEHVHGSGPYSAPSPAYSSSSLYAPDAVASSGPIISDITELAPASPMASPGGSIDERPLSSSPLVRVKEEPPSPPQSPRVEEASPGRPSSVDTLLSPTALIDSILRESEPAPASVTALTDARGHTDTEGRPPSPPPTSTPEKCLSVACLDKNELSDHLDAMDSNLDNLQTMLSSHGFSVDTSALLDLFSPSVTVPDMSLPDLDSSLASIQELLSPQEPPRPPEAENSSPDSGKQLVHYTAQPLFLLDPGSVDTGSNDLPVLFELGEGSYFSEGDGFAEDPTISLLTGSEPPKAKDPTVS
# Sequence of ETV6 (P41212 whole entry): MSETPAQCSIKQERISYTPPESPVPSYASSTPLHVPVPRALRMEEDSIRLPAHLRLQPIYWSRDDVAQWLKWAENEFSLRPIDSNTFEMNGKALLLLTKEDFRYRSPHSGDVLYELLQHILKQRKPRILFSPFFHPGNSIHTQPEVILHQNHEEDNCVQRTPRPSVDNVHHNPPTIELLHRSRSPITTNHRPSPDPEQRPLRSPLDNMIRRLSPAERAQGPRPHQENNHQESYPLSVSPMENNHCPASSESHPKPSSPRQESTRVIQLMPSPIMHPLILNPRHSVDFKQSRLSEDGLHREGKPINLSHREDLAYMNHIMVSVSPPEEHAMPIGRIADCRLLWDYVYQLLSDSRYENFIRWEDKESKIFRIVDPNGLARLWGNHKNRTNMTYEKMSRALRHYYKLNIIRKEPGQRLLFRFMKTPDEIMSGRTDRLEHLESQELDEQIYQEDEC
# Sequence of ETV5 (P41161 whole entry): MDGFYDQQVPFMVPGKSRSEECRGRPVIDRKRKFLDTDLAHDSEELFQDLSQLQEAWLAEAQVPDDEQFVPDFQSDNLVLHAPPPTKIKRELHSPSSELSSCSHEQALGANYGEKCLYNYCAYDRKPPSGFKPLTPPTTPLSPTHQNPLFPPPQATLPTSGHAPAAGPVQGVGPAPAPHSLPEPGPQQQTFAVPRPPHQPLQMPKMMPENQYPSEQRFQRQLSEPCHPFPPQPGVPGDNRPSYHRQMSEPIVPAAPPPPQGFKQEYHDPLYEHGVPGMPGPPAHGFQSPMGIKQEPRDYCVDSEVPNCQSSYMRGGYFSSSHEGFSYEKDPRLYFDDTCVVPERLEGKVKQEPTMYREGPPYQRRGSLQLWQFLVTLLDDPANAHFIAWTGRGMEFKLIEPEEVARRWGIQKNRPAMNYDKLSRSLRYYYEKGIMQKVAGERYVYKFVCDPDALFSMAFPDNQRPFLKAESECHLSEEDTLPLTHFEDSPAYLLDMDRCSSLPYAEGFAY
# Sequence of ETV1 (P50549 whole entry): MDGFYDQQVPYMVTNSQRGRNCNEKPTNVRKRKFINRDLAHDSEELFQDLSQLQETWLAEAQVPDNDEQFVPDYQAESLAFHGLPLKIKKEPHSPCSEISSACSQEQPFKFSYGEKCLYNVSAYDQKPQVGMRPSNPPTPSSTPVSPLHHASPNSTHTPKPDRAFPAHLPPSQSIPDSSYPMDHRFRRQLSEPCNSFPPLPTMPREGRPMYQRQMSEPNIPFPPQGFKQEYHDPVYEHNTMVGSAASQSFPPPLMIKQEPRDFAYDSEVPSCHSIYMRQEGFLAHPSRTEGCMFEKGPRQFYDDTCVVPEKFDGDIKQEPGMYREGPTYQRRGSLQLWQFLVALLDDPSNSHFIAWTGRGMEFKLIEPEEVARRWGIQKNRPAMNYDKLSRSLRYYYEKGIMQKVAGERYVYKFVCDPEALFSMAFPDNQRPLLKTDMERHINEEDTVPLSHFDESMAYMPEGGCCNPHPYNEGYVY
# Sequence of CRX (O43186 whole entry): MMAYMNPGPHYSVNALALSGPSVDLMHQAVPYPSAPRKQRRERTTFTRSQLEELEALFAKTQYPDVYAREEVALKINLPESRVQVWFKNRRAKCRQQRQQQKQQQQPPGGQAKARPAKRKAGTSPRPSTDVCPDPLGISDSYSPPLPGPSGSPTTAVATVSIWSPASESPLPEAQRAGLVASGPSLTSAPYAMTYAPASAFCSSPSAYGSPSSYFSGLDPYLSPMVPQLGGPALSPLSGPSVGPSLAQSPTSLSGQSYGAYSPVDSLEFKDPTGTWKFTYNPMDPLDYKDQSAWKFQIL
# Sequence of ELF4 (Q99607 whole entry): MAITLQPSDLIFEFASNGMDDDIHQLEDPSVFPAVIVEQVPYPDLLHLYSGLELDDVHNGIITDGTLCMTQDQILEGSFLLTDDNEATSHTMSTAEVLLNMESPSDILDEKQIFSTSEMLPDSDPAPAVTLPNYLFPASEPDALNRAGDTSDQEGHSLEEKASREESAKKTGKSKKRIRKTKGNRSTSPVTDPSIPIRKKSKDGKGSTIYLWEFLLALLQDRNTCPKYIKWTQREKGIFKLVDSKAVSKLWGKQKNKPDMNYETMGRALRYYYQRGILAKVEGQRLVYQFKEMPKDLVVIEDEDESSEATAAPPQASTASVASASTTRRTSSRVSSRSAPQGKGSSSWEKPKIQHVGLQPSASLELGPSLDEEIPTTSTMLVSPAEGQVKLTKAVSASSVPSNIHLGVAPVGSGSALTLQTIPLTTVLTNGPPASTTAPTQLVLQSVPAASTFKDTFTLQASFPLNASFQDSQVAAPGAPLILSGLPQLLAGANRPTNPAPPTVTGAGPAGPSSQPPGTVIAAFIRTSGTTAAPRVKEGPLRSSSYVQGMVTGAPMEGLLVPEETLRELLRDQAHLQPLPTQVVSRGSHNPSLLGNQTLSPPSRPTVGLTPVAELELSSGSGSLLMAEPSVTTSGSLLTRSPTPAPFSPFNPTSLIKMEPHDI
sequence,measurement,setting,value
TACGAC,binding signal,[1],"1.28 fold enrichment (6-mer frequency, TF over GST control)"
same,binding signal,[2],"1.18 fold enrichment (6-mer frequency, TF over GST control)"
same,binding signal,[3],"1.14 fold enrichment (6-mer frequency, TF over GST control)"
same,binding signal,[4],"1.22 fold enrichment (6-mer frequency, TF over GST control)"
same,binding signal,[5],"1.34 fold enrichment (6-mer frequency, TF over GST control)"
same,binding signal,[6],"1.3 fold enrichment (6-mer frequency, TF over GST control)"
same,binding signal,[7],"1.51 fold enrichment (6-mer frequency, TF over GST control)"
same,binding signal,[8],"1.31 fold enrichment (6-mer frequency, TF over GST control)"
same,binding signal,[9],"1.25 fold enrichment (6-mer frequency, TF over GST control)"
same,binding signal,[10],"1.37 fold enrichment (6-mer frequency, TF over GST control)"
same,binding signal,[11],"1.18 fold enrichment (6-mer frequency, TF over GST control)"
same,binding signal,[12],"1.22 fold enrichment (6-mer frequency, TF over GST control)"
same,binding signal,[13],"1.27 fold enrichment (6-mer frequency, TF over GST control)"
same,binding signal,[14],"1.48 fold enrichment (6-mer frequency, TF over GST control)"
same,binding signal,[15],"1.18 fold enrichment (6-mer frequency, TF over GST control)"
same,binding signal,[16],"1.29 fold enrichment (6-mer frequency, TF over GST control)"
same,binding signal,[17],"1.33 fold enrichment (6-mer frequency, TF over GST control)"
same,binding signal,[18],"1.29 fold enrichment (6-mer frequency, TF over GST control)"
